SKKanGAS inh = S. pyogenes SKKanGAS growth inhibitors in kanamycin, primary screen, streptokinase expression inhibitor project, SKKanGAS strain, BacTiter-Glo luminescence; inhibition, % at 7.5 µM; AID 1662, 2009; 300,000 compounds, 1.3% hits; 6 h;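 active means mean replicate score, as percent of positive control median, at least 50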;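 further: strain carries kanamycin resistance gene driven by streptokinase promoter and grows in 40 µg/ml kanamycin; loss of luminescence reflects streptokinase promoter inhibition or plain growth inhibition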
PfHsp90 set2 = growth inhibition of PfHsp90-expressing yeast, primary screen, antimalarial PfHsp90 inhibitor project, S. cerevisiae, BacTiter-Glo luminescence, single point, set 2 | BacTiter-Glo ATP, 48 h; yeast lacking PDR1 and PDR3 efflux regulators | inhibition, % at 9.4 µM | 310,000 compounds, 0.32% hits | AID 504621, 2011;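 active means every replicate shows inhibition above about 80%, whatever the replicate mean, limit read from the data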
tim10-1 inh = growth inhibitors of tim10-1 mutant yeast, primary screen, luminescence, uHTS | inhibition, % at 20 µM | S. cerevisiae tim10-1 ts strain growth, BacTiter-Glo, 24 h | 330,000 compounds, 2.2% hits;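 active means inhibition of at least 40%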;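 further: mutant grown at 25 °C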
tim23-1 inh = growth inhibitors of tim23-1 mutant yeast, primary screen, luminescence, uHTS; S. cerevisiae tim23-1 growth, BacTiter-Glo luminescence, 24 h; inhibition, % at 20 µM; 330,000 compounds, 1.3% hits;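 active means growth inhibition of the mutant yeast at or above 50%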;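 further: temperature-sensitive mutant grown at 25 °C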
V-ATPase pHluor = regulators of yeast V-ATPase proton pumping, primary screen, pHLuorin cytosolic pH fluorescence; S. cerevisiae; response, % at 10 µM; 350,000 compounds, 0.37% hits; AID 504577, 2011; in the data active means response mostly above about 7.3%, no sharp cut-off; inactive means mostly below about 5.4%; further: actives read high
TIM10 inh = growth inhibitors of isogenic TIM10 control yeast, primary screen, counter-screen for tim10-1 yeast inhibitor project, luminescence, uHTS; inhibition, % at 10 µM; 330,000 compounds, 1.4% hits; S. cerevisiae TIM10 strain growth, BacTiter-Glo luminescence, 24 h; AID 463195, 2010;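 active means inhibition of 40% or more at the single tested concentration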;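 further: wild-type TIM10 isogenic control strain grown at permissive 25 °C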
V-ATPase pH SP = yeast V-ATPase proton pumping modulators, confirmation, S. cerevisiae, pH-sensitive GFP, second cherry-pick | shares compounds with V-ATPase pHluor | 980 compounds, 2% hits | S. cerevisiae pHLuorin cytosolic pH, V-ATPase proton transport | response, % at 10 µM | AID 602197, 2012; in the data active means response above about 24%
Of the large screens only hits and unclear results are named; the others gave an inactive call (follow-up assays come after a bar, where shown). Only some compounds are listed: those with a hit (about 4.6% of all), similar ones and a draw of the others.

O=C(CC(C(=O)O)c1cccc(Br)c1)c1ccc(Cl)cc1 (stereo not drawn)	none
CCOC(=O)Cn1c(C(C)=O)nc2ccccc21	none | V-ATPase pH SP inactive
CCOc1ccc2ccccc2c1/C=N/NC(=O)CNC(=O)c1ccccc1F	none
COc1ccccc1NC(=O)c1ccc(COc2ccccc2OC)cc1	V-ATPase pHluor 10 | V-ATPase pH SP inactive
C/C(=N\NC(=S)NC1CCCCC1)c1cccc(C(F)(F)F)c1	V-ATPase pHluor 13 | V-ATPase pH SP inactive
O=c1c2ccccc2sn1-c1ccc(Cl)cc1	none (no result: SKKanGAS inh, PfHsp90 set2, tim10-1 inh, tim23-1 inh, TIM10 inh) | V-ATPase pH SP inactive
COc1cc(CNn2cn[nH]c2=S)ccc1OCC(=O)NC(C)(C)C	V-ATPase pHluor 8.9 | V-ATPase pH SP inactive
CCNC(=O)CC1SC(=Nc2ccc(C)cc2)NC1=O (stereo not drawn)	none
Cc1cc(C)nc(SC2=CS(=O)(=O)c3ccccc32)n1	none | V-ATPase pH SP inactive
Cc1ccc(NC(=O)c2cc(C)on2)cc1	V-ATPase pHluor 6.9 (no result: PfHsp90 set2) | V-ATPase pH SP inactive
CCOC(=O)Cn1c(=O)c(-c2ccccc2NC)nc2ccccc21	none | V-ATPase pH SP inactive
CC1=CC(C)(C)N(C(=O)CN2C(=O)CCC2=O)c2ccc(C)cc21	none
Cc1snc(S(=O)(=O)/C(C#N)=N/Nc2cccc(C(F)(F)F)c2)c1C#N	V-ATPase pHluor 25 | V-ATPase pH SP inactive
CC(=O)c1cnn(-c2ccc(Cl)cc2)c1C	none | V-ATPase pH SP inactive
COC(=O)Cc1csc(NC(=O)CSc2nncn2C)n1	none (no result: SKKanGAS inh, PfHsp90 set2, V-ATPase pHluor)
CC1CCN(C2CC(=O)N(c3ccccc3)C2=O)CC1 (stereo not drawn)	none
CCOC(=O)C(C#N)=C1CCN(Cc2ccccc2)CC1	none
CCOC(=O)Cn1c(C)nc2ccccc21	none | V-ATPase pH SP inactive
COC(C(=O)Nc1c(F)cccc1F)c1ccccc1 (stereo not drawn)	V-ATPase pHluor 10.3 | V-ATPase pH SP inactive
CCOC(=O)c1c(C)[nH]c(C(=O)N2CCN(c3ccc(OC)cc3)CC2)c1C	none
CC(C)(C)NC(=O)c1cc2c(ccc3ccccc32)oc1=O	V-ATPase pHluor 8.9 | V-ATPase pH SP inactive
CCOc1ccc2nc(N/C(N)=N/C(=S)Nc3cccc(C)c3)nc(C)c2c1	none
COc1cc(C2CC(=O)Oc3cc(C)c(Cl)c(C)c32)cc(OC)c1OC (stereo not drawn)	none (no result: SKKanGAS inh)
O=C(CSC1=NCCS1)Nc1ccc(F)cc1	none | V-ATPase pH SP inactive
COc1ccc([C@H]2C[C@@H](O)[C@H](n3cc(-c4ccc(F)cc4)nn3)CN2C(=O)C2CCCCC2)cc1	V-ATPase pHluor 7.0 (no result: SKKanGAS inh, PfHsp90 set2, tim10-1 inh, tim23-1 inh, TIM10 inh) | V-ATPase pH SP inactive
CCN1CCN(C(=O)C2COc3ccccc3O2)CC1 (stereo not drawn)	none
Cc1cc(C)cc(NS(=O)(=O)c2ccc3oc(=O)ccc3c2)c1	V-ATPase pHluor 14 | V-ATPase pH SP inactive
Cc1ccc(F)c(NC(=O)/C(C#N)=C(\O)c2ccc(C(C)(C)C)cc2)c1	SKKanGAS inh 59, V-ATPase pHluor 16 | V-ATPase pH SP inactive
O=c1[nH]nc(Cc2ccccc2)c2ccccc12	none
CC(=O)c1ccc(NS(=O)(=O)c2cccc3cccnc23)cc1	none (no result: SKKanGAS inh, PfHsp90 set2, tim10-1 inh, tim23-1 inh, TIM10 inh)
Nc1nc(SCCO)[nH]c(=O)c1NC(=O)c1ccccc1F	none (no result: PfHsp90 set2)
O=C(O)CCc1ccc(-c2ccc(Br)cc2)n1-c1ccc(O)cc1	V-ATPase pHluor 12 | V-ATPase pH SP inactive
Cc1cccc(S(=O)(=O)N(C)C[C@H]2OCc3cn(nn3)CCCC(=O)N([C@H](C)CO)C[C@@H]2C)c1	V-ATPase pHluor 4.9 (no result: SKKanGAS inh, PfHsp90 set2, tim10-1 inh, tim23-1 inh, TIM10 inh) | V-ATPase pH SP inactive
NNC(=O)CNc1ccccc1Cl	V-ATPase pHluor 8.4 | V-ATPase pH SP inactive
FC(F)(F)c1cc(C(F)(F)F)n2nc(-c3sccc3-n3cccc3)cc2n1	V-ATPase pHluor 12 (no result: PfHsp90 set2) | V-ATPase pH SP inactive
CC1C/C(=N/NC(=O)c2cccc(F)c2)c2ccc(O)cc2C1 (stereo not drawn)	none (no result: PfHsp90 set2)
Cc1ccc(-c2nc(N)n(S(=O)(=O)c3ccc(C)cc3)n2)cc1	V-ATPase pHluor 8.7 | V-ATPase pH SP inactive
Cc1ccccc1NC(=O)N(CCc1nc2ccccc2[nH]1)Cc1ccccc1	V-ATPase pHluor 12 | V-ATPase pH SP inactive
CCC1CSC(Nc2ccc(C(=O)/C=C/c3ccc(Oc4ccccc4)cc3)cc2)=N1 (stereo not drawn)	none
COc1cccc(NC(=O)C(OC(=O)/C=C/c2ccc3c(c2)OCO3)c2ccccc2)c1 (stereo not drawn)	V-ATPase pHluor 11 | V-ATPase pH SP inactive
CC(C)n1cc(CN2CCC(C(=O)Nc3ccc(Oc4ccccc4F)cc3)CC2)cn1	none
O=C1c2ccccc2C(=O)c2c1ccc(C(=O)N1CCCCC1)c2NCCO	none
CCOC(=O)c1ccc2[nH]c3c(c2c1)CCCC3C(=O)OCC (stereo not drawn)	none
CCOC(=O)N=Nc1c(O)n(CC(=O)OC)c2ccccc12	none | V-ATPase pH SP inactive
COc1ccc(Nc2ncnc3c2cnn3-c2ccccc2)cc1OC	V-ATPase pHluor 11 | V-ATPase pH SP inactive
COc1ccc(-c2c(C)n([O-])c3c([n+]2=O)CCCC3)cc1	V-ATPase pHluor 10.2 | V-ATPase pH SP inactive
NNC(=O)c1ccc(COCC(F)(F)F)cc1	V-ATPase pHluor 9.1 | V-ATPase pH SP inactive
Cc1ccc(C(C)n2cc(C(=O)NCc3ccncc3)nn2)cc1 (stereo not drawn)	none
CC(=O)Nc1ccc(NC(=O)CSc2nnc(NC(=O)Cc3ccc(F)cc3)s2)cc1	V-ATPase pHluor 8.3 | V-ATPase pH SP inactive
Cc1ccccc1CCN(C(=O)c1csnn1)C(C(=O)NC1CCCC1)c1ccncc1 (stereo not drawn)	none
O=C(CN(C(=O)c1ccc2c(c1)OCCO2)c1ccccc1)NCC1CCCO1 (stereo not drawn)	none
COc1ccc(/C=C2\CCc3ccccc3C2=O)cc1OC	none
NC(N)=NN=C1c2ccccc2-c2ccccc21	V-ATPase pHluor 201 | V-ATPase pH SP inactive
CCOC(=O)N1CCN(C2=NC3(CCCCC3)C(C#N)C(=O)N2)CC1 (stereo not drawn)	none
CC(C)(C)c1ccc(C(=O)NN=C2CCCC2)cc1	none
O=C(CN1CCN(c2ccccc2)CC1)N1N=CCC1c1ccccc1 (stereo not drawn)	V-ATPase pHluor 23.5 | V-ATPase pH SP inactive
O=C(CCC(=O)c1ccc(F)cc1)NCc1ccccc1C(F)(F)F	none | V-ATPase pH SP inactive
O=C(NC1CCN(Cc2ccccc2)CC1)c1ccccc1	none
Cc1cc(C)nc(Nc2nc3ccccc3s2)n1	none
CCOc1ccc(NC(=O)CSc2nc(C)cc(C)n2)cc1	none

Assay outcomes as filed in PubChem BioAssay.
